# Experimental data as given in PubChem BioAssay (NCI).
# This is part of a sample that, as a whole, favours compounds with a hit. Of some 83,000 tested, about 20% had one in any assay.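 For each line, cells grew in 96-well plates with the test compound present at a single concentration for 48 hours.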 A number with no mark means an inactive call. Activity calls are given as the source filed them. The calls were made as follows: active = growth percent below 10; inactive = the rest.
# Tested on: HL-60(TB) leukemia
# Test: NCI-60 one-dose screen, 48 h (100 = growth as untreated, 0 = no growth, -100 = all killed)
# Conditions: 10 µM unless noted
row,Structure (SMILES),growth
1,CNC1=CC(=O)c2c(C(=O)OC)c(C)[n+]([O-])c(C)c2C1=O,29%
2,COc1cc2nc(Nc3cccc(F)c3)nc(Nc3cc(C)[nH]n3)c2cc1OC,-54% [20 µM] (active)
3,CC1(C)CC[C@]2(CO)CC[C@]3(C)[C@H](CC[C@@H]4[C@@]5(C)CC[C@H](O)C(C)(C)[C@@H]5CC[C@]43C)[C@H]2[C@H]1O,117%
4,CCCCCCCCCCCC1=NCCCN1CCCC,104%
5,CCOc1cccc(/C=N/NC(=O)Cc2ccc(Nc3ccnc(C(F)(F)F)c3)cc2)c1O,73.1%
6,CCN(CC)CCCC(C)Nc1c2ccc(Cl)cc2nc2ccc(OC)cc12 (stereo not drawn),55.3%
7,COc1cc(CCCO)c(OC)c(OC)c1OC,98.4%
8,CNC(=O)c1cc(Oc2ccc3nc(NC(=O)Nc4ccc(F)cc4F)sc3c2)ccn1,98.3%
9,C=C1C(=O)O[C@H]2[C@H]1CC/C(Cn1cc(CNC(=O)Cc3cn(C(=O)c4ccc(Cl)cc4)c4ccc(OC)cc34)nn1)=C\CC[C@@]1(C)O[C@@H]21,-53.4% (active)
10,CC(=O)OC[C@H]1OC(Sc2sc(C(=O)c3ccc(Br)cc3)c(N)c2-c2nc3ccccc3s2)[C@H](OC(C)=O)[C@@H](OC(C)=O)[C@@H]1OC(C)=O (stereo partly drawn),113%
11,O=Cc1ccc(O)c2ncccc12,-69.3% (active)
12,CC1SC(c2ccc(OCc3ccccc3)cc2)N(NC(=O)C(O)(c2ccccc2)c2ccccc2)C1=O (stereo not drawn),14.5%
13,Cc1nccc2c3ccc(OCc4cn(-c5ccc(Cl)cc5)nn4)cc3n(CCCc3ccccc3)c12,-64.9% (active)
